Values without a mark were called inactive. Unless noted, the call rests on the fitted dose curve. Records with an inconclusive call do not appear.
Experiment: qHTS assay to identify small molecule agonists of the hypoxia (HIF-1) signaling pathway (AID 1224846; active means well fitted activation curve with a large enough effect in the signal ratio in the repeat runs, not every such curve was filed as active; the % refers to the signal ratio)
Conditions: HRE-bla ME-180 cells, beta-lactamase ratio, 17 h; series mostly up to 76.8 µM; activation: at the top concentration
Summary of the method: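 Reporter induction in HRE-bla ME-180 cells is taken as agonism: cells sit 5 hrs after plating, receive compounds or DMSO only, incubate 17 hrs at 37C under 5% CO2, and are loaded with CCF4-AM for beta-lactamase FRET measurement.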
On the % scale 0 is the no-effect control and ±100 the full control effect.

Structure (SMILES) | activation
N#CCCC#N | 1.32%
Nc1ccccc1Cl | 0.282%
ClCCOCOCCCl | 0.262%
CNC(=O)O/N=C(\C)SC | -0.0552%
CC1CN1P(=O)(N1CC1C)N1CC1C (stereo not given) | 0.17%
BrCCCCCCBr | -0.77%
COc1cccc(C(=O)NN(C(=O)c2cc(C)cc(C)c2)C(C)(C)C)c1C | 0.975%
CNC(=O)Oc1ccccc1C1OCCO1 | -0.596%
O=C1CN=C(c2ccccc2)c2cc([N+](=O)[O-])ccc2N1 | 0.415% [at 35.5 µM]
O=C(NCO)NCO | -1.09%
CC1CCC(=O)O1 (stereo not given) | -0.252%
CCCCCCBr | -0.213%
O=c1oc2ccccc2c(O)c1C1CCCc2ccccc21 (stereo not given) | -1.21%
CCCCCCI | 0.413%
OCCBr | -0.384%
CCCCP(CCCC)CCCC | -0.9%
CCNc1nc(NC(C)C)nc(OC)n1 | 0.381%
CNC(=O)Oc1ccc(N(C)C)c(C)c1 | 0.111%
CC1(C)C(=O)NC(=O)NC1=O | -1.38%

Structure (SMILES) | activation
Clc1ccccc1N1CCNCC1 | 0.903% [at 35.5 µM]
ClCC(Cl)(Cl)Cl | 0%
c1ccc(N2CCNCC2)cc1 | -1.02% [at 35.5 µM]
NC(=S)C(N)=S | -0.329%
C=CC1CC=CCC1 (stereo not given) | -0.0486%
OCCSCSCCO | 0.193%
CC1(C)COP(Oc2ccccc2)OC1 | 0.0801%
CC(C)CC#N | -1.59%
CN1CCC(O)(c2ccc(F)cc2)C(C(=O)c2ccc(F)cc2)C1 (stereo not given) | 1.05% [at 35.5 µM]
CC1COC2(c3ccccc3Cl)c3cc(Cl)ccc3NC(=O)CN12 (stereo not given) | -1.06% [at 35.5 µM]
O=C1CN2CCOC2(c2ccccc2Cl)c2cc(Cl)ccc2N1 (stereo not given) | 1.39% [at 35.5 µM]
ClC(Br)Br | -0.623%
[O]=[Cd] | -1.53%
ClC(Cl)C(Cl)Cl | -0.0605%
C[N+](=O)[O-] | -0.225%
CC(N)=S | -0.498%
C#CCN1C(=O)COc2cc(F)c(N3C(=O)C4=C(CCCC4)C3=O)cc21 | 1.45%
[As]#[In] | -0.952%
CC(C)(C)NCC(O)c1cc(Cl)c(N)c(Cl)c1 (stereo not given) | 0.0896% [at 35.5 µM]

Experiment: qHTS assay to identify small molecule agonists of H2AX - cell viability counter screen (AID 1224847);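 further: wild-type CHO-K1 cells; top concentration of the series differs between compounds; nearly all actives have a fitted effect of over 30% in size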
Conditions: CHO-K1 viability, CellTiter-Glo luminescence, 3 h; series mostly up to 154 µM; activity change, negative = cytotoxicity: at the top concentration
Summary of the method: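 After overnight plating of 1000 CHO-K1 cells per well, a 15-concentration compound series was applied for 3 hr at 37C. Luminescence from CellTiter-Glo, read following 30 min at room temperature, reflected cell viability.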

Structure (SMILES) | activity change, negative = cytotoxicity
N#CCCC#N | 0.0603%
Nc1ccccc1Cl | 4.95%
ClCCOCOCCCl | 1.26%
CNC(=O)O/N=C(\C)SC | -1.63%
CC1CN1P(=O)(N1CC1C)N1CC1C (stereo not given) | -7.78%
BrCCCCCCBr | 2.36%
COc1cccc(C(=O)NN(C(=O)c2cc(C)cc(C)c2)C(C)(C)C)c1C | 0.372%
CNC(=O)Oc1ccccc1C1OCCO1 | -1.36%
O=C1CN=C(c2ccccc2)c2cc([N+](=O)[O-])ccc2N1 | 6.11% [at 70.9 µM]
O=C(NCO)NCO | 1.69%
CC1CCC(=O)O1 (stereo not given) | 0.397%
CCCCCCBr | 1.3%
O=c1oc2ccccc2c(O)c1C1CCCc2ccccc21 (stereo not given) | 0.577%
CCCCCCI | -4.1%
OCCBr | 2.14%
CCCCP(CCCC)CCCC | 0.874%
CCNc1nc(NC(C)C)nc(OC)n1 | -0.534%
CNC(=O)Oc1ccc(N(C)C)c(C)c1 | 2.84%
CC1(C)C(=O)NC(=O)NC1=O | 2.42%

Structure (SMILES) | activity change, negative = cytotoxicity
Clc1ccccc1N1CCNCC1 | -0.405% [at 70.9 µM]
ClCC(Cl)(Cl)Cl | 3.92%
c1ccc(N2CCNCC2)cc1 | 0.578% [at 70.9 µM]
NC(=S)C(N)=S | 1.1%
C=CC1CC=CCC1 (stereo not given) | 0.205%
OCCSCSCCO | 0.384%
CC1(C)COP(Oc2ccccc2)OC1 | 1.02%
CC(C)CC#N | 0.592%
CN1CCC(O)(c2ccc(F)cc2)C(C(=O)c2ccc(F)cc2)C1 (stereo not given) | 2.57% [at 70.9 µM]
CC1COC2(c3ccccc3Cl)c3cc(Cl)ccc3NC(=O)CN12 (stereo not given) | -0.761% [at 70.9 µM]
O=C1CN2CCOC2(c2ccccc2Cl)c2cc(Cl)ccc2N1 (stereo not given) | -0.132% [at 70.9 µM]
ClC(Br)Br | -1.14%
[O]=[Cd] | -4.9%
ClC(Cl)C(Cl)Cl | -9.04%
C[N+](=O)[O-] | 5.4%
CC(N)=S | 1.19%
C#CCN1C(=O)COc2cc(F)c(N3C(=O)C4=C(CCCC4)C3=O)cc21 | -8.26%
[As]#[In] | 1.06%
CC(C)(C)NCC(O)c1cc(Cl)c(N)c(Cl)c1 (stereo not given) | 0.0884% [at 70.9 µM]

Experiment: qHTS assay to identify small molecule agonists of the estrogen related receptor (ERR) signaling pathway from Tox21 library (AID 1224849); further: nearly all actives have a fitted effect of over 15% in size
Conditions: ERR reporter cell line, ONE-Glo luciferase, 18 h; at 92.4 µM (top of the series) unless noted
Summary of the method: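 Tox21 compounds tested for ERR agonism in an NTP reporter cell line: 18 h treatment at 37 C, then ONE-Glo luminescence.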

Structure (SMILES) | activity change, positive = activation
ClCCOCOCCCl | -2.74%
COc1cccc(C(=O)NN(C(=O)c2cc(C)cc(C)c2)C(C)(C)C)c1C | -24.8%
CNC(=O)Oc1ccccc1C1OCCO1 | 4.32%
CC1CCC(=O)O1 (stereo not given) | -6.79%
CCCCCCBr | 0.352%
O=c1oc2ccccc2c(O)c1C1CCCc2ccccc21 (stereo not given) | -20.9%
CCCCCCI | -0.122%
CCNc1nc(NC(C)C)nc(OC)n1 | -0.534%
CC1(C)C(=O)NC(=O)NC1=O | -0.272%
NC(=S)C(N)=S | -20.6%
CC1(C)COP(Oc2ccccc2)OC1 | 6.55%
CN1CCC(O)(c2ccc(F)cc2)C(C(=O)c2ccc(F)cc2)C1 (stereo not given) | 0.426% [at 42.5 µM]
CC1COC2(c3ccccc3Cl)c3cc(Cl)ccc3NC(=O)CN12 (stereo not given) | -27.8% [at 42.5 µM]
ClC(Br)Br | 1.41%
[O]=[Cd] | -14%
C[N+](=O)[O-] | 6.34%
C#CCN1C(=O)COc2cc(F)c(N3C(=O)C4=C(CCCC4)C3=O)cc21 | -22.6%
[As]#[In] | 0.493%
CC(C)(C)NCC(O)c1cc(Cl)c(N)c(Cl)c1 (stereo not given) | 6.3% [at 42.5 µM]
